A number with no mark means an inactive call. The source made the active and inactive calls.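 How the source made its calls, unless noted: active means NADPH fluorescence slope more negative than the mean of all samples by about 3 SD, 99.7% confidence; inactive means the rest.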
These molecules were tested against Voltage-gated potassium channel subunit beta-2 (Rattus norvegicus) (UniProt P62483) (assay: KvBeta enzyme negative modulators, primary screen, biochemical, NADPH fluorescence (AID 622;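 active means fluorescence slope higher than the sample average by over 3 SD, cut at about -0.22 in these data, passing the limit was not always enough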;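 further: slope of raw intensity against log time taken from 70 to 1610 s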)). Details: recombinant KvBeta, 4-cyanobenzaldehyde reduction, at 10 µM, stronger effect = higher value.
Chain of Voltage-gated potassium channel subunit beta-2 (Rattus norvegicus) (P62483 whole entry, looked up): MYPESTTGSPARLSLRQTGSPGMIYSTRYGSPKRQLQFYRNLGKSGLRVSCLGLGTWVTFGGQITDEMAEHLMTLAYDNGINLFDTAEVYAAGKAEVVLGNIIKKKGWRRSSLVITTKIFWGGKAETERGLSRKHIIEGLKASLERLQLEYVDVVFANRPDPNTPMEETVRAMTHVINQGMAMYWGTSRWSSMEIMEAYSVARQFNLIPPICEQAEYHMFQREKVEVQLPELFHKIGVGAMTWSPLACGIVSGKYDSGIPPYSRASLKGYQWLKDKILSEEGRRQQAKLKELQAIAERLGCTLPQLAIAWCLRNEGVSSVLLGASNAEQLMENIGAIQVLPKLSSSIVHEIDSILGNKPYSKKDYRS
CCC(=NC(C)c1ccccc1)c1c(O)n(C)c(=O)n(C)c1=O (stereo not given) gave a fluorescence slope of -0.518. Work on O=C(c1ccc(S(=O)(=O)N2CCOCC2)cc1)N1CCc2ccccc2C1 yielded a fluorescence slope of -0.469. Work on CCOC(=O)C1CCN(C(=O)C2CCN(S(=O)(=O)c3cc(Cl)ccc3Cl)CC2)CC1 yielded a fluorescence slope of -0.542. In the case of CCn1cnc2cc(NCc3cccc(OC)c3O)ccc21, the fluorescence slope was -0.437. For CC(OC1=CC(=O)CCC1)C(=O)c1ccccc1 (stereo not given), the fluorescence slope was -0.569. CCC(=O)N1CCc2cc(S(=O)(=O)CCC(=O)Nc3ccc(C)c(F)c3)ccc21 gave a fluorescence slope of -0.504. Cc1ccc(Cl)cc1NC(=O)CSc1nnc(C)n1-c1ccccc1 was tested, and the fluorescence slope was -0.551. O=C(CN1CCOCC1)Nc1cccc(C(=O)Nc2cccc(C(F)(F)F)c2)c1 gave a fluorescence slope of -0.574. Work on COc1cccc(NC(=O)COc2ccccc2C(N)=O)c1 yielded a fluorescence slope of -0.589. COc1ccc(C)cc1S(=O)(=O)N1CCN(Cc2ccccc2)CC1 was tested, and the fluorescence slope was -0.558. With Cc1ccc(OCC(O)Cn2c(=N)n(CCN3CCCCC3)c3ccccc32)cc1 (stereo not given) the fluorescence slope was -0.381. In the case of CCCCC(NC(C)=O)c1nc2ccccc2n1CCC (stereo not given), the fluorescence slope was -0.454. For O=C(c1cc(-c2ccco2)nn1-c1cccc(Cl)c1)N1CCCCC1, the fluorescence slope was -0.588. COC(=O)C1=C(C)NC(=O)C1(NC(=O)CN1CCCC1=O)C(F)(F)F (stereo not given) was tested, and the fluorescence slope was -0.435. With CN1CCN(S(=O)(=O)c2ccc(Sc3nnc(-c4cccs4)n3-c3ccccc3)nc2)CC1 the fluorescence slope was -0.245. In the case of CC(C)N(C=O)C1(C(=O)NC2CCCCC2)CCCCC1, the fluorescence slope was -0.551. COc1ccc(NC(=O)CSc2nnc(-c3ccncc3)n2CC2CCCO2)c(OC)c1 (stereo not given) was tested, and the fluorescence slope was -0.575. For CC1(C)CC(=O)c2cnc(NCc3ccco3)nc2C1, the fluorescence slope was -0.407. Work on c1ccc2c(c1)C(=Nn1cnnc1)c1ccccc1-2 yielded a fluorescence slope of -0.448. For O=C(CN1C(=O)NC(Cc2ccccc2)C1=O)Nc1ccccc1 (stereo not given), the fluorescence slope was -0.594. Work on O=C1CSC(c2cn(-c3ccccc3)nc2-c2ccccc2)N1Cc1ccco1 (stereo not given) yielded a fluorescence slope of -0.568. Work on CN(C)S(=O)(=O)c1ccc2c(c1)C(CC(=O)O)OC2=O (stereo not given) yielded a fluorescence slope of -0.511. Work on COc1ccc2nc(NC(=O)CSc3nnc(-c4ccoc4C)n3C)sc2c1 yielded a fluorescence slope of -0.563. Molecule COCCn1nnnc1C(C(C)C)N(Cc1cccnc1)Cc1ccccc1Cl (stereo not given) has a fluorescence slope of -0.574. With O=C(NCc1cccs1)C(Cc1ccccc1)NS(=O)(=O)c1cccs1 (stereo not given) the fluorescence slope was -0.437. With COC(=O)C1=C(C)N(c2ccc(C(=O)OC)cc2)C(=O)C1 the fluorescence slope was -0.567. Cc1ccc(-n2c3c(cc(C(=O)O)c2=O)C(=O)CC(C)(C)C3)cc1 showed a fluorescence slope of -0.377. COc1ccc(OC)c(NC(=O)CCN2CCN(c3ccccc3F)CC2)c1 gave a fluorescence slope of -0.54. Molecule OCc1nc(CO)n(Cc2ccccc2)n1 has a fluorescence slope of -0.501. With O=C(COc1ccc(Cl)cc1)Nc1nc(-c2cccs2)cs1 the fluorescence slope was -0.567. Work on CCNS(=O)(=O)c1ccc(S(=O)(=O)N(Cc2ccccn2)C2CCCCC2)cc1 yielded a fluorescence slope of -0.348. CC1N=C2c3ccccc3N=C(SCc3cc(=O)n4cc(Cl)ccc4n3)N2C1=O (stereo not given) gave a fluorescence slope of -0.478. For CCOC(=O)C1=C(C)N(C)C(C)=C(C(=O)OCC)C1c1cccnc1, the fluorescence slope was -0.5. For FC(F)Sc1nnc(-c2cccs2)n1-c1ccccc1, the fluorescence slope was -0.532. With Cc1noc(NS(=O)(=O)c2ccc(N3C(=O)c4ccccc4C3=O)cc2)c1C the fluorescence slope was -0.533. With CC(=O)N1CCc2cc(S(=O)(=O)NCCC3=CCCCC3)ccc21 the fluorescence slope was -0.425. With Cc1onc(-c2ccccc2)c1C(N)=O the fluorescence slope was -0.563. Molecule CC(C(=O)Nc1ccccc1-c1ccccc1)N1CCN(C(=O)c2ccco2)CC1 (stereo not given) has a fluorescence slope of -0.395. Molecule CNC(=O)CSc1nnc(-c2cc(C)cc(C)c2)o1 has a fluorescence slope of -0.547. In the case of CCOc1ccc(Cl)cc1S(=O)(=O)N1CCCC1, the fluorescence slope was -0.453.

Each molecule was assayed against Voltage-gated potassium channel subunit beta-2 (Rattus norvegicus) (UniProt P62483) (assay: KvBeta positive modulators, primary screen, biochemical, NADPH fluorescence (AID 623;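 further: fluorescence intensity change per second fitted from 20 to 320 s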)). Details: Recombinant KvBeta, NADPH fluorescence decrease slope, 10 min; at 10 µM; stronger effect = lower value.
Molecule CCC(=NC(C)c1ccccc1)c1c(O)n(C)c(=O)n(C)c1=O (stereo not given) has an NADPH fluorescence slope of -0.000132. In the case of O=C(c1ccc(S(=O)(=O)N2CCOCC2)cc1)N1CCc2ccccc2C1, the NADPH fluorescence slope was -1.3e-05. CCOC(=O)C1CCN(C(=O)C2CCN(S(=O)(=O)c3cc(Cl)ccc3Cl)CC2)CC1 was tested, and the NADPH fluorescence slope was 2.5e-05. Molecule CCn1cnc2cc(NCc3cccc(OC)c3O)ccc21 has an NADPH fluorescence slope of -4.8e-05. Molecule CC(OC1=CC(=O)CCC1)C(=O)c1ccccc1 (stereo not given) has an NADPH fluorescence slope of 1.9e-05. CCC(=O)N1CCc2cc(S(=O)(=O)CCC(=O)Nc3ccc(C)c(F)c3)ccc21 showed an NADPH fluorescence slope of 0.000146. Cc1ccc(Cl)cc1NC(=O)CSc1nnc(C)n1-c1ccccc1 was tested, and the NADPH fluorescence slope was -4.3e-05. O=C(CN1CCOCC1)Nc1cccc(C(=O)Nc2cccc(C(F)(F)F)c2)c1 gave an NADPH fluorescence slope of -6e-05. COc1cccc(NC(=O)COc2ccccc2C(N)=O)c1 was tested, and the NADPH fluorescence slope was 6.4e-05. Molecule COc1ccc(C)cc1S(=O)(=O)N1CCN(Cc2ccccc2)CC1 has an NADPH fluorescence slope of -1.1e-05. Work on Cc1ccc(OCC(O)Cn2c(=N)n(CCN3CCCCC3)c3ccccc32)cc1 (stereo not given) yielded an NADPH fluorescence slope of -4.1e-05. CCCCC(NC(C)=O)c1nc2ccccc2n1CCC (stereo not given) showed an NADPH fluorescence slope of -2.6e-05. O=C(c1cc(-c2ccco2)nn1-c1cccc(Cl)c1)N1CCCCC1 was tested, and the NADPH fluorescence slope was -1.4e-05. For COC(=O)C1=C(C)NC(=O)C1(NC(=O)CN1CCCC1=O)C(F)(F)F (stereo not given), the NADPH fluorescence slope was -7.2e-05. For CN1CCN(S(=O)(=O)c2ccc(Sc3nnc(-c4cccs4)n3-c3ccccc3)nc2)CC1, the NADPH fluorescence slope was -2e-05. In the case of CC(C)N(C=O)C1(C(=O)NC2CCCCC2)CCCCC1, the NADPH fluorescence slope was -4.6e-06. COc1ccc(NC(=O)CSc2nnc(-c3ccncc3)n2CC2CCCO2)c(OC)c1 (stereo not given) showed an NADPH fluorescence slope of -1.2e-05. In the case of CC1(C)CC(=O)c2cnc(NCc3ccco3)nc2C1, the NADPH fluorescence slope was -1.8e-05. c1ccc2c(c1)C(=Nn1cnnc1)c1ccccc1-2 gave an NADPH fluorescence slope of -6.8e-05. O=C(CN1C(=O)NC(Cc2ccccc2)C1=O)Nc1ccccc1 (stereo not given) was tested, and the NADPH fluorescence slope was -5.2e-06. Molecule O=C1CSC(c2cn(-c3ccccc3)nc2-c2ccccc2)N1Cc1ccco1 (stereo not given) has an NADPH fluorescence slope of -2.8e-05. CN(C)S(=O)(=O)c1ccc2c(c1)C(CC(=O)O)OC2=O (stereo not given) showed an NADPH fluorescence slope of 0.000172. Molecule COc1ccc2nc(NC(=O)CSc3nnc(-c4ccoc4C)n3C)sc2c1 has an NADPH fluorescence slope of -2.5e-05. With COCCn1nnnc1C(C(C)C)N(Cc1cccnc1)Cc1ccccc1Cl (stereo not given) the NADPH fluorescence slope was 1.3e-05. O=C(NCc1cccs1)C(Cc1ccccc1)NS(=O)(=O)c1cccs1 (stereo not given) was tested, and the NADPH fluorescence slope was -0.000238 (active). Work on COC(=O)C1=C(C)N(c2ccc(C(=O)OC)cc2)C(=O)C1 yielded an NADPH fluorescence slope of -4e-05. In the case of Cc1ccc(-n2c3c(cc(C(=O)O)c2=O)C(=O)CC(C)(C)C3)cc1, the NADPH fluorescence slope was 4.6e-05. Molecule COc1ccc(OC)c(NC(=O)CCN2CCN(c3ccccc3F)CC2)c1 has an NADPH fluorescence slope of -3.3e-05. Molecule OCc1nc(CO)n(Cc2ccccc2)n1 has an NADPH fluorescence slope of -4.7e-05. Molecule O=C(COc1ccc(Cl)cc1)Nc1nc(-c2cccs2)cs1 has an NADPH fluorescence slope of 2.5e-05. CCNS(=O)(=O)c1ccc(S(=O)(=O)N(Cc2ccccn2)C2CCCCC2)cc1 gave an NADPH fluorescence slope of -6.9e-05. With CC1N=C2c3ccccc3N=C(SCc3cc(=O)n4cc(Cl)ccc4n3)N2C1=O (stereo not given) the NADPH fluorescence slope was -0.0001. In the case of CCOC(=O)C1=C(C)N(C)C(C)=C(C(=O)OCC)C1c1cccnc1, the NADPH fluorescence slope was -2.2e-05. In the case of FC(F)Sc1nnc(-c2cccs2)n1-c1ccccc1, the NADPH fluorescence slope was -3.2e-05. Cc1noc(NS(=O)(=O)c2ccc(N3C(=O)c4ccccc4C3=O)cc2)c1C gave an NADPH fluorescence slope of -3.7e-05. CC(=O)N1CCc2cc(S(=O)(=O)NCCC3=CCCCC3)ccc21 showed an NADPH fluorescence slope of 3.5e-05. With Cc1onc(-c2ccccc2)c1C(N)=O the NADPH fluorescence slope was -6.3e-05. CC(C(=O)Nc1ccccc1-c1ccccc1)N1CCN(C(=O)c2ccco2)CC1 (stereo not given) showed an NADPH fluorescence slope of 1.3e-05. In the case of CNC(=O)CSc1nnc(-c2cc(C)cc(C)c2)o1, the NADPH fluorescence slope was -3.9e-05. For CCOc1ccc(Cl)cc1S(=O)(=O)N1CCCC1, the NADPH fluorescence slope was 2.4e-05.

From PubChem BioAssay
